Measurements: PubChem BioAssay (NCATS)
Inconclusive results are not listed. Values without a mark were called inactive. Activity calls are given as the source filed them. The call rests on the fitted dose curve; in most records, active means well fitted curve in the direction sought with a large enough effect; inconclusive means small, poorly fitted or top-dose-only effect, or another doubt; inactive means no such curve, though single readings can be large; an effect the other way counts as inactive or inconclusive.

system: not listed separately; assay: NCATS anti-infectives library activity on HEK293 viability as a counter-qHTS vs the C. elegans viability qHTS (AID 1745854); conditions: HEK293 viability counter-screen; series mostly up to 41.8 µM; activity change, negative = cytotoxicity: at the top concentration; further: potency means the concentration at half of the fitted maximal effect
Method in brief: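 Cytotoxicity counter-screen to a worm viability qHTS: CellTiter-Glo luminescence read 10 min after reagent addition. Compounds (final up to 41.7 uM, a 1:5 dilution series) incubated 24 hr at 37C with 1,500 HEK293 cells per well; digitonin control.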
On the % scale 0 is the no-effect control and ±100 the full control effect.

| Structure (SMILES) | activity change, negative = cytotoxicity | Potency |
| --- | --- | --- |
| COc1c(C)c2c(c(O)c1C/C=C(\C)CCC(=O)OCCN1CCOCC1)C(=O)OC2 | -18.7% |  |
| OCCc1ccccc1 | -7.91% |  |
| CCCCCCCCCCCCCCCC[n+]1ccccc1 |  | 11.2 µM (active) |

target: Metallo-beta-lactamase type 2 (Klebsiella pneumoniae) (UniProt C7C422); assay: qHTS to identify inhibitors of the New Delhi Metallo-beta-lactamase (NDM): assay validation screen against the NCATS LOPAC Collection (AID 1794843); conditions: NDM-1 enzyme, nitrocefin hydrolysis, absorbance 485 nm; series mostly up to 38.4 µM; activity change, negative = inhibition: at the top concentration
Sequence (C7C422 whole entry, looked up): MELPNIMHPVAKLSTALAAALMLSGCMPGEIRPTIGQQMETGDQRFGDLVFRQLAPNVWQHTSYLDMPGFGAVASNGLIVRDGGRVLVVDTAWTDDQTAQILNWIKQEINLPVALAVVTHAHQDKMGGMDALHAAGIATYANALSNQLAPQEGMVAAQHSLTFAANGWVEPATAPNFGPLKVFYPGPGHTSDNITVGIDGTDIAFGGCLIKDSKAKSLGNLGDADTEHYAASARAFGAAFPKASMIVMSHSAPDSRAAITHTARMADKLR
Method in brief: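 Absorbance at 485 nm from nitrocefin turnover (50 uM solution added), read at plateau, gives the read-out. Compounds in DMSO were incubated first with 2 nM final NDM-1 in pH 7.0 HEPES buffer containing 1 uM ZnSO4 and 0.01% Tween20.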

| Structure (SMILES) | activity change, negative = inhibition |
| --- | --- |
| CC(C)N(CCC(=O)c1ccc2ccccc2c1)Cc1ccccc1 | 3.07% |
| O=[N+]([O-])c1ccc(-c2nc(-c3ccc(F)cc3)c(-c3ccncc3)[nH]2)cc1 | 2.76% |
| O=C1NC(c2cccc([N+](=O)[O-])c2)=CCN1c1ccccc1O | 9.66% |
| COc1ccccc1N1CCN(CCN2C(=O)CC3(CCCC3)CC2=O)CC1 | -26.8% |
| N[C@@H](Cn1ccc(=O)c(O)c1)C(=O)O | 2.18% |

target: Glutathione peroxidase 1 (Homo sapiens) (UniProt P07203); assay: Primary qHTS Assay for Inhibitors of Recombinant Selenoprotein Glutathione Peroxidase 1 (GPX1) (AID 1845191); conditions: recombinant GPX1, GR-coupled NADPH fluorescence, 15 min; series mostly up to 48.8 µM; activity, negative = inhibition: at the top concentration; outcome: at the top concentration; further: nearly all actives have a fitted effect of over 65% in size; further: potency means the concentration at half of the fitted maximal effect
Sequence (P07203 whole entry, looked up): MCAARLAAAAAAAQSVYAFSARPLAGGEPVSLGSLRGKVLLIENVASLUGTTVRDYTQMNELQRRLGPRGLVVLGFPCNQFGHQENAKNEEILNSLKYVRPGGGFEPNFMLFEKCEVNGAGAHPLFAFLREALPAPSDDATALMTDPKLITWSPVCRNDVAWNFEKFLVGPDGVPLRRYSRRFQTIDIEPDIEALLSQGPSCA
Method in brief: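 NADPH consumption tracked by fluorescence at 340/450 nm between t=0 and t=15 min, room temperature. Final mix: 10 nM GPX1, 100 nM glutathione reductase, 1 mM GSH, 0.5 mM NADPH, 0.5 mM cumene hydroperoxide, 0.01% BSA; 30 min compound–enzyme preincubation.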

| Structure (SMILES) | activity, negative = inhibition | outcome | Potency |
| --- | --- | --- | --- |
| Cc1ccc(O)cc1 | -10.9% |  |  |
| CCN1C(=O)c2ccccc2C1Nc1ccc(OCCN2CCCCC2)cc1 (centres undefined) | 0.28% |  |  |
| Nc1ccc2cc3ccc(N)cc3nc2c1 |  | inactive |  |
| CCCCCCCCCCCCCCCC[N+](C)(C)Cc1ccccc1 | -13.5% |  |  |
| CC(C)N(CCC(=O)c1ccc2ccccc2c1)Cc1ccccc1 |  |  | inactive |
| CC(C)C(=O)OCc1cccc(OC(=O)[C@@H]2N3C(=O)[C@@H](NC(=O)Cc4ccccc4)[C@H]3SC2(C)C)c1 | -36.3% |  |  |
| CC(=O)/C=C/C=C1/C2CCC(C2)C1(C)C (centres undefined) | -13.3% |  |  |
| C=CC[N+]1([C@H]2C[C@H]3[C@@H]4CC[C@H]5C[C@H](OC(C)=O)[C@@H](N6CCCCC6)C[C@]5(C)[C@H]4CC[C@]3(C)[C@H]2OC(=O)CC)CCCCC1 | -14.2% |  |  |
| O=C1NC2CCCCN2C12CCN(CCCN1c3ccccc3CCc3ccc(Cl)cc31)CC2 (centres undefined) | -12.3% |  |  |
| COc1c(C)c2c(c(O)c1C/C=C(\C)CCC(=O)OCCN1CCOCC1)C(=O)OC2 |  |  | inactive |
| O=[N+]([O-])c1ccc(-c2nc(-c3ccc(F)cc3)c(-c3ccncc3)[nH]2)cc1 |  |  | inactive |
| COC(=O)[C@H]1[C@H]2C[C@@H]3c4[nH]c5cc(OC)ccc5c4CCN3C[C@H]2C[C@@H](OC(=O)/C=C/c2ccc(O)c(OC)c2)[C@@H]1OC | 1.11% |  |  |
| CCC(=O)O[C@H]1[C@H](O[C@@H]2[C@@H](C)[C@H](O[C@H]3C[C@@](C)(OC)[C@@H](O)[C@H](C)O3)[C@@H](C)C(=O)O[C@H](CC)[C@@](C)(O)[C@H](O)[C@@H](C)C(=O)[C@H](C)C[C@@]2(C)O)O[C@H](C)C[C@@H]1N(C)C | 4.86% |  |  |
| OCCc1ccccc1 | -15.5% |  |  |
| CCCCCCCCCCCCCCCC[n+]1ccccc1 | -19.2% |  |  |
| COc1ccccc1N1CCN(CCN2C(=O)CC3(CCCC3)CC2=O)CC1 |  |  | inactive |
| O=C(COCCOCCOCC(=O)Nc1c(I)cc(I)c(C(=O)O)c1I)Nc1c(I)cc(I)c(C(=O)O)c1I | -0.689% |  |  |
| Nc1c2ccccc2nc2ccccc12 |  |  | 22.7 µM (active) |
| CC(C)=CCNc1ncnc2c1ncn2[C@@H]1O[C@H](CO)[C@@H](O)[C@H]1O |  | inactive |  |
| N[C@@H](Cn1ccc(=O)c(O)c1)C(=O)O |  |  | inactive |
| O=C1CC[C@H](C(=O)N2CCCCC2)N1 | -1.18% |  |  |
| CO[C@@]1(NC(=O)CSC[C@@H](N)C(=O)O)C(=O)N2C(C(=O)O)=C(CSc3nnnn3C)CS[C@@H]21 |  |  | 22.7 µM (active) |
| O=C(O)CCCC[C@@H]1SC[C@@H]2NC(=O)N[C@@H]21 | -15% |  |  |
| Nc1c(NC/C=C\COc2cc(CN3CCCCC3)ccn2)c(=O)c1=O | -8.44% [at 27.7 µM] |  |  |

target: Phospholipid hydroperoxide glutathione peroxidase GPX4 (Homo sapiens) (UniProt P36969); assay: Primary qHTS Assay for Inhibitors of Recombinant Selenoprotein Glutathione Peroxidase 4 (GPX4) (AID 1845192); conditions: recombinant GPX4, GR-coupled NADPH fluorescence, 15 min; series mostly up to 50 µM; activity change, negative = inhibition: at the top concentration; outcome: at the top concentration; further: nearly all actives have a fitted effect of over 65% in size
Sequence (P36969 whole entry, looked up): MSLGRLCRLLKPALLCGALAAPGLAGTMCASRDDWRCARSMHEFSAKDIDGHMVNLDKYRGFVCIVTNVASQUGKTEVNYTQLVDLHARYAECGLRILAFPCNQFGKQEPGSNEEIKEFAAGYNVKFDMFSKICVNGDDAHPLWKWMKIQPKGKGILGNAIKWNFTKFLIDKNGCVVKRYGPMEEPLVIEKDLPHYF
Method in brief: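 NADPH consumption followed by fluorescence at 340/450 nm, t=0 and after 15 min at room temperature. Reaction started with cumene hydroperoxide (0.5 mM final) after 30 min compound–GPX4 preincubation; final 200 nM GPX4, 100 nM GR, 1 mM GSH, 0.5 mM NADPH.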

| Structure (SMILES) | activity change, negative = inhibition | Potency | outcome |
| --- | --- | --- | --- |
| CCN1C(=O)c2ccccc2C1Nc1ccc(OCCN2CCCCC2)cc1 (centres undefined) | 1.87% |  |  |
| CC(C)N(CCC(=O)c1ccc2ccccc2c1)Cc1ccccc1 |  | inactive |  |
| C=CC[N+]1([C@H]2C[C@H]3[C@@H]4CC[C@H]5C[C@H](OC(C)=O)[C@@H](N6CCCCC6)C[C@]5(C)[C@H]4CC[C@]3(C)[C@H]2OC(=O)CC)CCCCC1 | 3.62% |  |  |
| O=C1NC2CCCCN2C12CCN(CCCN1c3ccccc3CCc3ccc(Cl)cc31)CC2 (centres undefined) | -2.25% |  |  |
| COc1c(C)c2c(c(O)c1C/C=C(\C)CCC(=O)OCCN1CCOCC1)C(=O)OC2 |  | inactive |  |
| OCCc1ccccc1 | -24.1% |  |  |
| CCCCCCCCCCCCCCCC[n+]1ccccc1 | -18.6% |  |  |
| O=C1NC(c2cccc([N+](=O)[O-])c2)=CCN1c1ccccc1O |  | inactive |  |
| COc1ccccc1N1CCN(CCN2C(=O)CC3(CCCC3)CC2=O)CC1 |  | inactive |  |
| COC(=O)C1=C(C)NC(COC(N)=O)=C(C(=O)OC(C)C)C1c1cccc(Cl)c1Cl (centres undefined) | -16.3% |  |  |
| N[C@@H](Cn1ccc(=O)c(O)c1)C(=O)O |  | inactive |  |
| O=C(O)CCCC[C@@H]1SC[C@@H]2NC(=O)N[C@@H]21 |  |  | inactive |
